Data from PubChem BioAssay (NCATS).
Results filed as inconclusive are left out. Entries that show only a call come without a potency. Active and inactive are the calls of the source. Unless noted, calls come from the whole dose curve.

Experiments:
[1] = qHTS for Inhibitors of the Functional Ribonucleoprotein Complex (vRNP) of Lassa (LASV) Arenavirus: LASV Primary Screen - GLuc reporter signal (AID 1347082; calls by dose curve; tested in HEK293 reporter line; note: nearly all actives have a fitted effect of over 60% in size; note: potency is the fitted concentration of half-maximal effect)
[2] = Cytotoxicity counterscreen for inhibitors of SARS-CoV-2 cell entry (AID 1645845); note: nearly all actives have a fitted effect of over 50% in size
Outline: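 HEK293-ACE2 cells (Expi293F stably expressing human ACE2) seeded overnight, then compound for 1 h plus 48 h at 37C. Viability as ATP content by luminescence; normalized to wells with cells and media-only wells.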

[3] = Primary qHTS to identify inhibitors of SARS-CoV-2 cell entry (AID 1645846); settings: activity change, negative = inhibition: at 57.1 µM (top of the series) unless noted; note: nearly all actives have a fitted effect of over 45% in size; note: potency is the fitted concentration of half-maximal effect
Outline: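 HEK293 cells stably expressing human ACE2, pre-treated 1 h with compound, then infected with MLV particles pseudotyped with Wuhan-Hu-1 spike (C-terminal 19-aa truncation). Luciferase luminescence after 48 h at 37 °C, normalised to spike PP and bald PP.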

[4] = target: Rap guanine nucleotide exchange factor 3 (Homo sapiens) (UniProt O95398); test: Confirmatory qHTS for agonist of cAMP-regulated guanine nucleotide exchange factor 3 (EPAC1) (AID 1645881; active = well fitted curve in the direction sought with a large enough effect; an effect the other way counts as inactive or inconclusive;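 note: EPAC1 catalysed release of BODIPY-GDP from Rap1B seen as fluorescence loss; nearly all actives have a fitted effect of over 75% in size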)
[5] = target: Rap guanine nucleotide exchange factor 4 (Homo sapiens) (UniProt Q8WZA2); test: Confirmatory qHTS for agonist of cAMP-regulated guanine nucleotide exchange factor 4 (EPAC2) (AID 1645884; active = well fitted curve in the direction sought with a large enough effect; an effect the other way counts as inactive or inconclusive;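 note: nucleotide exchange releases bodipy-GDP from Rap1 and this lowers its fluorescence; nearly all actives have a fitted effect of over 65% in size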)
[6] = target: Rap guanine nucleotide exchange factor 4 (Homo sapiens) (UniProt Q8WZA2); test: Confirmatory qHTS for antagonist of cAMP-regulated guanine nucleotide exchange factor 4 (EPAC2) (AID 1645885; active = well fitted curve in the direction sought with a large enough effect; an effect the other way counts as inactive or inconclusive; note: nearly all actives have a fitted effect of over 25% in size)
[7] = target: Rap guanine nucleotide exchange factor 3 (Homo sapiens) (UniProt O95398); test: Counterscreen qHTS for antagonist of cAMP-regulated guanine nucleotide exchange factor 3 (EPAC1) (AID 1645888; active = well fitted curve in the direction sought with a large enough effect; an effect the other way counts as inactive or inconclusive;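 note: fluorescence loss as bound BODIPY-GDP is released from Rap1B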)
Outline: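 Rap1B–BODIPY-GDP (250 nM) with 50 uM GDP; compounds pin-transferred to 9.74 nM–152 uM final (activator) or from 7.32 nM upwards (inhibitor). Fluorescence Ex/Em 480/540 nm read at 5 and 30 min, then after adding cAMP or buffer, at room temperature.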

[8] = Inducers of the Endoplasmic Reticulum Stress Response (ERSR) in human glioma: Validation (AID 504836; active = well fitted curve in the direction sought with a large enough effect; an effect the other way counts as inactive or inconclusive)
Outline: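 Stably transfected U87-MG glioma cells carrying a GRP78-based luciferase sensor; 16 h compound incubation. Luminescence end-point read 10 min after Bright-Glo addition at room temperature.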

[9] = Confirmatory qHTS to identify inhibitors of SARS-CoV-2 cell entry (AID 1645844); note: potency is the fitted concentration of half-maximal effect; nearly all actives have a fitted effect of over 45% in size
Outline: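 HEK293-ACE2 cells were pretreated 1 h with compound, then infected with MLV-based pseudoparticles bearing C-terminally truncated Wuhan-Hu-1 spike for 48 h at 37C; luciferase luminescence normalized to spike PP and bald PP wells.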

[10] = VSVG counterscreen qHTS to identify inhibitors of SARS-CoV-2 cell entry (AID 1645847); note: potency is the fitted concentration of half-maximal effect; nearly all actives have a fitted effect of over 65% in size
Outline: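 HEK293-ACE2 cells (Expi293F, human ACE2) pretreated 1 h with compound, then infected with MLV-based VSV-G pseudotyped particles for 48 h at 37 C; luciferase luminescence normalized to VSV-G PP and bald PP wells.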

[11] = Validation screen for inhibitors of Lassa infection (AID 463096); note: potency is the fitted concentration of half-maximal effect
[12] = target: Voltage-gated inwardly rectifying potassium channel KCNH2 (Homo sapiens) (UniProt Q12809); test: qHTS Assay for Small Molecule Inhibitors of the Human hERG Channel Activity (AID 588834; active = well fitted curve in the direction sought with a large enough effect; an effect the other way counts as inactive or inconclusive;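 note: potency is the fitted concentration of half-maximal effect; lower thallium flux fluorescence means stronger hERG block; nearly all actives have a fitted effect of over 50% in size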)
Outline: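 U2OS cells BacMam-transduced with hERG, 2000 cells/well, compound ~10 min at 37 °C before stimulation buffer. FluxOR thallium flux fluorescence read kinetically on FDSS; decrease indicates block; AC50 from Hill fits.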

[13] = qHTS profiling of the MIPE4 collection as inhibitors of Plasmodium falciparum (3D7) proliferation (AID 743344; call rule not given here); settings: P. falciparum 3D7 in erythrocytes, SYBR Green DNA fluorescence, 72 h; at 28.5 µM (top of the series) unless noted
Outline: (§1)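 Erythrocytes infected with P. falciparum (0.3% parasitemia, 2.5% hematocrit) incubated with compounds 72 h at 37 C, 5% CO2. Lysis with saponin/Triton buffer containing SYBR Green I, overnight at room temperature in the dark; DNA fluorescence (485/535 nm) normalised to 0.29 uM artemisinin and DMSO.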

[14] = qHTS profiling of the MIPE4 collection as inhibitors of Plasmodium falciparum (DD2) proliferation (Rep 2) (AID 743346; call rule not given here); settings: P. falciparum Dd2 in erythrocytes, SYBR Green DNA, 72 h; at 28.5 µM (top of the series) unless noted
Outline: as §1

[15] = qHTS for Inhibitors of the Functional Ribonucleoprotein Complex (vRNP) of Lassa (LASV) Arenavirus: Viability assay - alamar blue signal for LASV Primary Screen (AID 1347083; calls by dose curve; tested in HEK293 reporter line; note: nearly all actives have a fitted effect of over 80% in size; note: potency is the fitted concentration of half-maximal effect)
[16] = target: Alpha-galactosidase (Coffea arabica) (UniProt Q42656); test: Counterscreen for Glucocerebrosidase Inhibitors: qHTS Assay for Coffee Bean alpha-Galactosidase at pH 4.5 (AID 957; active = well fitted curve in the direction sought with a large enough effect; an effect the other way counts as inactive or inconclusive)
Outline: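 AC50 values derive from Hill-equation modeling of concentration-response data, normalized to no-enzyme and full-activity controls. The pH 4.5 citrate assay used 2 nM coffee bean enzyme and 80 uM fluorogenic substrate for 20 min.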

[17] = target: Alpha-galactosidase (Coffea arabica) (UniProt Q42656); test: Counterscreen for Glucocerebrosidase Inhibitors: qHTS Assay for Coffee Bean alpha-Galactosidase at pH 5.9 (AID 998; active = well fitted curve in the direction sought with a large enough effect; an effect the other way counts as inactive or inconclusive)
Outline: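 Green coffee bean enzyme (2 nM) with 4-methylumbelliferyl alpha-D-galactopyranoside (80 uM) in 50 mM citric acid, 0.005% Tween-20, pH 5.9, 20 min at room temperature; compounds 0.7 nM–77 uM. Stopped at pH 10, fluorescence Ex365/Em440; Hill-fit AC50.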

[18] = qHTS for Inhibitors of the Functional Ribonucleoprotein Complex (vRNP) of Lymphocytic Choriomeningitis Arenaviruses (LCMV): Viability assay - alamar blue signal for LCMV Primary Screen (AID 1347085; calls by dose curve; tested in HEK293 reporter line; note: nearly all actives have a fitted effect of over 80% in size; note: potency is the fitted concentration of half-maximal effect)
[19] = target: Nucleoprotein (Lymphocytic choriomeningitis virus (strain Armstrong)) (UniProt P09992); test: qHTS for Inhibitors of the Functional Ribonucleoprotein Complex (vRNP) of Lymphocytic Choriomeningitis Arenaviruses (LCMV): LCMV Primary Screen - GLuc reporter signal (AID 1347086); note: potency is the fitted concentration of half-maximal effect; nearly all actives have a fitted effect of over 70% in size
Nucleoprotein (Lymphocytic choriomeningitis virus (strain Armstrong)), sequence (P09992 whole entry, looked up): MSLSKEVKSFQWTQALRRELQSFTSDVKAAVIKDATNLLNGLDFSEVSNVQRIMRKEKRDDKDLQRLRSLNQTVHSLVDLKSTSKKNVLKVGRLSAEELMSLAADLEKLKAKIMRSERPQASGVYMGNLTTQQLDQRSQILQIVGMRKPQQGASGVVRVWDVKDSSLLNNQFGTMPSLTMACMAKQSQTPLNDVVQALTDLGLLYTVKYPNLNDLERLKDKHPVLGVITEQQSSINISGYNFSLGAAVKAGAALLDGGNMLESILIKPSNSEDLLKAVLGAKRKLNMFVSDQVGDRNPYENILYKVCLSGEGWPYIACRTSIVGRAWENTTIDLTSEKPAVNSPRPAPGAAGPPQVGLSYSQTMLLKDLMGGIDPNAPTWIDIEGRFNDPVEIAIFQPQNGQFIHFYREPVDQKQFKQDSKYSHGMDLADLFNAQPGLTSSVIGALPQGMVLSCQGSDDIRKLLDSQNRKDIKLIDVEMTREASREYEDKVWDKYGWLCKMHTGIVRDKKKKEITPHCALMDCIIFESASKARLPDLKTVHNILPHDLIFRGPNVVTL

Alpha-galactosidase (Coffea arabica), sequence (Q42656 whole entry, looked up): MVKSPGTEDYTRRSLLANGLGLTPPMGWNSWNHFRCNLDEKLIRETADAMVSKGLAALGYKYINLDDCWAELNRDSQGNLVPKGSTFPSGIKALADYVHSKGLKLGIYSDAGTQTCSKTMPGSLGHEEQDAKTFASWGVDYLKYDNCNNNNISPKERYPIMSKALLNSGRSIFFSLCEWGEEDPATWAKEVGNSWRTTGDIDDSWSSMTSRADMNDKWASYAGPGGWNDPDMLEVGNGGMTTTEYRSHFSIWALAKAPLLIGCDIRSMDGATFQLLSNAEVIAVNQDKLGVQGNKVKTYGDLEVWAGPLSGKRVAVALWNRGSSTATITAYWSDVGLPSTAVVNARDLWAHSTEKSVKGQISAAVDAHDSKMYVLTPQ
Rap guanine nucleotide exchange factor 3 (Homo sapiens), sequence (O95398 whole entry, looked up): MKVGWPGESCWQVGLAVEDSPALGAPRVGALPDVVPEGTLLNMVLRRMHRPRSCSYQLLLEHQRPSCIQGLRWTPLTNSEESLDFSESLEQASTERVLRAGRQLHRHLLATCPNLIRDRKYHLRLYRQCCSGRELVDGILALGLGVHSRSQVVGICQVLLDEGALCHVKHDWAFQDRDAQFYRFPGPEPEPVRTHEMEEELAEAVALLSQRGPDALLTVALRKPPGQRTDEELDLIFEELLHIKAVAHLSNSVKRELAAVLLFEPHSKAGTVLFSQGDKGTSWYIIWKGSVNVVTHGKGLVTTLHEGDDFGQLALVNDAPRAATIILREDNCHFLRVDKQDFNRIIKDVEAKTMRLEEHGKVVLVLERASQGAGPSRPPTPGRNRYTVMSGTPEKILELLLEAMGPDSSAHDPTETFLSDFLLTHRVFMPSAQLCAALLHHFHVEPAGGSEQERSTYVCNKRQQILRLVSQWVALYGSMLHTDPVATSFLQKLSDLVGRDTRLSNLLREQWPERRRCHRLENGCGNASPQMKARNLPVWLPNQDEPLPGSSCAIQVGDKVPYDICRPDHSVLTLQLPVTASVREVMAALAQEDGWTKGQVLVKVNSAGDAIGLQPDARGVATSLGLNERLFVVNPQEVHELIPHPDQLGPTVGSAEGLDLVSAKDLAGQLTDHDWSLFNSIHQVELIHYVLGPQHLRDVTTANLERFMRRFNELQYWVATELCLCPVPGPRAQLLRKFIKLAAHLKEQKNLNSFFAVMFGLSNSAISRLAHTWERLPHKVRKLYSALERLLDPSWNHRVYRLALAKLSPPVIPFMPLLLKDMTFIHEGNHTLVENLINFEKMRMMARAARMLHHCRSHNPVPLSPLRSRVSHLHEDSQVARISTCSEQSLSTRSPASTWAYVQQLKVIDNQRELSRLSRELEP
Rap guanine nucleotide exchange factor 4 (Homo sapiens), sequence (Q8WZA2 whole entry, looked up): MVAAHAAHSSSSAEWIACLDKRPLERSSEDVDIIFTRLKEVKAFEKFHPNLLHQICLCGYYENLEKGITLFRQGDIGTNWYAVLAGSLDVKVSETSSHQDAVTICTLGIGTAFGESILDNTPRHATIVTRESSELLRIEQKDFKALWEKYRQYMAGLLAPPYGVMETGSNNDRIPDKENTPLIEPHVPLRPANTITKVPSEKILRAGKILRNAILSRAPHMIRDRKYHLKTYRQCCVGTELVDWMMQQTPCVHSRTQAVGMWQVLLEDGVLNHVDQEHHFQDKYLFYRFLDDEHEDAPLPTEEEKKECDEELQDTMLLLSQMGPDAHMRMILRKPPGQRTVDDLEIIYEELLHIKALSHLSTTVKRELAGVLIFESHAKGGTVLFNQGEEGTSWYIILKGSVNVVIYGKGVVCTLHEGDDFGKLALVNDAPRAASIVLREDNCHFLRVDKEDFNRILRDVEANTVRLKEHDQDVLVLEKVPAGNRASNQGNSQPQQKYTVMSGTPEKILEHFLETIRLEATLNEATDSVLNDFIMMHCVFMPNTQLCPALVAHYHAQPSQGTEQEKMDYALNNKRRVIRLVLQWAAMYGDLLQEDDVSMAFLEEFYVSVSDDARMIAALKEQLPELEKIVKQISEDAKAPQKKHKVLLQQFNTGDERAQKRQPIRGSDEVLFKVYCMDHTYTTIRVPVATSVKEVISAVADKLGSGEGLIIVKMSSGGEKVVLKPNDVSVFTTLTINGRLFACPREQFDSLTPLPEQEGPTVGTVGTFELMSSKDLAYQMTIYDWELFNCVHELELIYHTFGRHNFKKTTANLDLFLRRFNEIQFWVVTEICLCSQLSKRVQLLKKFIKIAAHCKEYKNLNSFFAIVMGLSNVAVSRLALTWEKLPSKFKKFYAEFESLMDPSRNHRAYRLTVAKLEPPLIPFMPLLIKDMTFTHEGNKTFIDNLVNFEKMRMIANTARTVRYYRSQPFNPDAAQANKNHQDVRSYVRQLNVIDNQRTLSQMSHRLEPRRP
Voltage-gated inwardly rectifying potassium channel KCNH2 (Homo sapiens), sequence (Q12809 whole entry, looked up): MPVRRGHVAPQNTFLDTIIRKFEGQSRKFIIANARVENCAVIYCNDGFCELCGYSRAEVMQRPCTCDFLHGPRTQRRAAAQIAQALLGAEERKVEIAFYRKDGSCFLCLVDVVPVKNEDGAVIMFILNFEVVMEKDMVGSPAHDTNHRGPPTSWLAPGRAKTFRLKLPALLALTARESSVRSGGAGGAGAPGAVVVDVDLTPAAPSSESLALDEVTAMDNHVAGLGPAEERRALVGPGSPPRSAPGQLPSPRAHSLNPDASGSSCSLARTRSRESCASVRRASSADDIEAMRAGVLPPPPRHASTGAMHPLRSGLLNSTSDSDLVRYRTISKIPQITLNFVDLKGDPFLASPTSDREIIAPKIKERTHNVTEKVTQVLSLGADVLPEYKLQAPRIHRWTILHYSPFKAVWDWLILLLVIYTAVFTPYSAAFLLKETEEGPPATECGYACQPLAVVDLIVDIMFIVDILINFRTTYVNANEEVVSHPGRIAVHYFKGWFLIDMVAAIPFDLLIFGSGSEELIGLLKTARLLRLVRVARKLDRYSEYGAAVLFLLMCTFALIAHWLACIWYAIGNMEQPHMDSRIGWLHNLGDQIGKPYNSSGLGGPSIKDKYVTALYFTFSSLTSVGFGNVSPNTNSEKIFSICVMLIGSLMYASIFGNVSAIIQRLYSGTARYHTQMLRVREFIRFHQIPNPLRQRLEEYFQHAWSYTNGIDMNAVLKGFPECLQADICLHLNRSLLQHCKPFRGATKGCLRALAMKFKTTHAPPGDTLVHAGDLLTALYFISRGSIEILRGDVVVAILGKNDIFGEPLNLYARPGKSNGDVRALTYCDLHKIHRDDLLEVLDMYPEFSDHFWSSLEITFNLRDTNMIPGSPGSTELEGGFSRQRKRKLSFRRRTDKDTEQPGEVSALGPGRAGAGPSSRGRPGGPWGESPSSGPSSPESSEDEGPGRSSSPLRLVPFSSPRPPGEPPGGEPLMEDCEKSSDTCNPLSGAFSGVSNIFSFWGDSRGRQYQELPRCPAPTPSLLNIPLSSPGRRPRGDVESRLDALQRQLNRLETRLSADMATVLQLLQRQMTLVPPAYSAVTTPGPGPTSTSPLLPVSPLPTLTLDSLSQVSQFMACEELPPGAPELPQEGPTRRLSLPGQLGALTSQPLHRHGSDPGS

COc1ccc(-n2c(C)c([N+](=O)[O-])c3ccc(O)cc32)cc1
Potency [1]: inactive
Potency [2]: inactive
activity change, negative = inhibition [3]: -4.69%

COc1cc2c(cc1OC)-c1c(OC)c(OC)cc3c1C(C2)N(C)CC3 (configuration not stated)
Potency [1]: inactive
outcome [4]: inactive
outcome [5]: inactive
Potency [6]: inactive
outcome [7]: inactive

COc1ccc(-c2cc3ncc(C)n3c(Nc3ncccc3C(N)=O)n2)cc1OC
outcome [8]: inactive
Potency [1]: inactive

O=C(NC1CC1)c1cccc(-c2ccc3c(NC(=O)C4CC4)n[nH]c3c2)c1
Potency [1]: inactive
Potency [9]: 17.1 µM (active)
Potency [3]: 7.94 µM (active)
Potency [10]: 15.2 µM (active)

CC1CNCCN1S(=O)(=O)c1cccc2cnccc12 (configuration not stated)
Potency [11]: inactive
outcome [8]: inactive
Potency [1]: inactive

O[Si](CCCN1CCCCC1)(c1ccc(F)cc1)C1CCCCC1 (configuration not stated)
outcome [8]: inactive
Potency [12]: 14.1 µM (active)
Potency [1]: inactive

COc1cc(C)c(Sc2cnc(NC(=O)c3ccc(CNC(C)C(C)C)cc3)s2)cc1C(=O)N1CCN(C(C)=O)CC1 (configuration not stated)
Potency [1]: 24.3 µM (active)
Potency [9]: 9.61 µM (active)
activity change, negative = inhibition [3]: -95.3%
Potency [10]: 3.83 µM (active)

C[C@]12CC[C@H](O)CC1=CCC1C2CC[C@]2(C)C(n3cnc4ccccc43)=CCC12 (some centres not stated)
Potency [1]: inactive
Potency [2]: inactive
Potency [3]: inactive

CN1CCCC1CCOC(C)(c1ccccc1)c1ccc(Cl)cc1 (configuration not stated)
Potency [11]: 10 µM (active)
outcome [8]: inactive
Potency [1]: inactive

COc1ccc2c3c1OC1C[C@@H](O)C=C[C@@]31CCN(C)C2 (some centres not stated)
parasite growth, % of DMSO control [13]: 89.5%
parasite growth, % of control (lower = inhibition) [14]: 65.2%
Potency [1]: inactive

CC(=O)OC1C(O)C(C)OC(OC2C(OC(=O)C3CCC4C(C3)OC3(CC(OC(=O)/C=C/c5ccccc5)C(C)CO3)C43CO3)OC(C)C(O)C2OC(C)=O)C1O (configuration not stated)
Potency [15]: 0.178 µM (active)

CCN(CC)CCCC(C)Nc1nc(C)cc(Nc2ccc3nc(C)cc(N)c3c2)n1 (configuration not stated)
Potency [1]: inactive
Potency [2]: inactive
activity change, negative = inhibition [3]: -23.9%

Oc1cc(-c2nc(-c3ccccc3)[nH]c2-c2ccncc2)ccc1Cl
Potency [15]: 1.53 µM (active)

Cc1cc(Nc2ncnc3ccc(-c4ccc(CNCCS(C)(=O)=O)o4)cc23)ccc1Oc1ccn2ncnc2c1
Potency [1]: 15.3 µM (active)
Potency [2]: inactive
Potency [3]: inactive

O=C(Nc1nc2cccc(-c3ccc(CN4CCS(=O)(=O)CC4)cc3)n2n1)C1CC1
Potency [15]: 38.5 µM (active)

CCCCC[C@H](CC(=O)NO)C(=O)N[C@H](C(=O)N1CCC[C@H]1CO)C(C)C
Potency [11]: inactive
outcome [8]: inactive
Potency [1]: inactive

CN(C)c1cc2c(Nc3ccc4c(cnn4Cc4ccccc4)c3)ncnc2cn1
outcome [16]: inactive
outcome [17]: inactive
outcome [8]: inactive
Potency [1]: inactive

CCC1(O)CC2CN(CCc3c([nH]c4ccccc34)[C@@](C(=O)OC)(c3cc4c(cc3OC)N(C=O)C3[C@]45CCN4CC=C[C@@](CC)([C@@H](OC(C)=O)[C@]3(O)C(=O)OC)[C@H]45)C2)C1 (some centres not stated)
Potency [11]: 20 µM (active)
outcome [8]: inactive
Potency [1]: inactive

CCOC(=O)N1CCN(/[N+]([O-])=N/Oc2ccc([N+](=O)[O-])cc2[N+](=O)[O-])CC1
outcome [8]: inactive
Potency [1]: inactive
Potency [2]: inactive
activity change, negative = inhibition [3]: -5.73%

N=C(N)c1ccc(OCCCCCOc2ccc(C(=N)N)cc2)cc1 (tested in a mixture with another compound)
outcome [16]: inactive
outcome [17]: inactive
Potency [11]: inactive
outcome [8]: inactive
Potency [1]: 7.08 µM (active)

COc1ccc(COc2cc3oc(=O)c4cc(C(C)O)ccc4c3cc2OC)cc1 (configuration not stated)
Potency [1]: inactive
Potency [2]: inactive
activity change, negative = inhibition [3]: -25.6%

CCOC(=O)C1=C(C)NC(C)=C(C(=O)OCC)C1c1c(F)c(F)c(F)c(F)c1F
outcome [8]: inactive
Potency [1]: inactive

CC(=O)OC1(C)CC(C)C(=O)C(C(O)CC2CC(=O)NC(=O)C2)C1 (configuration not stated)
Potency [15]: inactive

CC(=O)OCC(=O)[C@@]12OC(C)(C)O[C@H]1C[C@H]1[C@@H]3C[C@H](F)C4=CC(=O)C=C[C@]4(C)[C@@]3(F)[C@@H](O)C[C@@]12C
Potency [15]: inactive
Potency [18]: inactive

CCC1=C[C@@H]2CN(C1)Cc1c([nH]c3ccccc13)[C@@](C(=O)OC)(c1cc3c(cc1OC)N(C)[C@@H]1[C@@](O)(C(=O)OC)[C@H](OC(C)=O)[C@]4(CC)C=CCN5CC[C@]31[C@@H]54)C2
Potency [15]: 0.306 µM (active)
Potency [18]: 0.217 µM (active)

COc1cc(C(=S)N2CCOCC2)cc(OC)c1OC
Potency [15]: inactive
Potency [18]: inactive

Clc1ccc(C2(c3ccc(-c4cn[nH]c4)cc3)CCNCC2)cc1
Potency [15]: 5.44 µM (active)
Potency [18]: 5.44 µM (active)

O=C(c1ccc(F)c(F)c1Nc1ccc(I)cc1F)N1CC(O)([C@H]2CCCCN2)C1
Potency [15]: 8.63 µM (active)
Potency [18]: 3.06 µM (active)

CCC[C@H](Nc1nc(-c2ccc(NC(=O)NCC)c(OC)c2)ncc1C)c1cccnc1
Potency [15]: 0.0385 µM (active)
Potency [18]: 0.0485 µM (active)
Potency [19]: 0.109 µM (active)

O=C1NC2C(=CC(O)C(O)C2O)c2cc3c(cc21)OCO3 (configuration not stated)
Potency [15]: 0.199 µM (active)
Potency [18]: 0.282 µM (active)
